From the supplement of paper PMC12669032

Legend:
Assay in all cases: growth AUC relative to DMSO control (median of replicates) (fraction); higher = more growth (less inhibition), active = hit call of the paper
Conditions in all cases: 20 µM; 24 h;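 active = AUC reduced over 20% with Padj below 0.05 in at least 2 of 3 replicates; inactive = otherwise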
[1] = test system: Coprococcus comes
Procedure, shortened: (§1)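 Each value is the median of three biological replicates, grown on separate days, of a gut bacterial monoculture incubated anaerobically at 37 °C in mGAM with 20 µM compound (1% DMSO). Cultures started at OD600 0.05 and were read at OD600 hourly for 24 h, with the minimum OD set to 0. Area under the growth curve was normalised to the plate median of solvent-only wells, or to row and column medians on the industrial chemical plate.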

[2] = test system: Escherichia coli ED1a
Procedure, shortened: as §1

[3] = test system: Escherichia coli IAI1
Procedure, shortened: as §1

[4] = test system: Eubacterium rectale
Procedure, shortened: as §1

[5] = test system: Fusobacterium nucleatum subsp. animalis
Procedure, shortened: as §1

[6] = test system: Lactobacillus gasseri
Procedure, shortened: as §1

[7] = test system: Lactobacillus paracasei
Procedure, shortened: as §1

[8] = test system: Odoribacter splanchnicus
Procedure, shortened: as §1

[9] = test system: Parabacteroides distasonis
Procedure, shortened: as §1

[10] = test system: Parabacteroides merdae
Procedure, shortened: as §1

[11] = test system: Roseburia intestinalis
Procedure, shortened: as §1

[12] = test system: Streptococcus salivarius
Procedure, shortened: as §1

Measured: growth AUC

O=c1oc2ccccc2c(O)c1C1CC(c2ccc(OCc3ccc(C(F)(F)F)cc3)cc2)Cc2ccccc21 (mixture of isomers)
active: [4] 0.431 | [6] 0.484 | [7] 0.631 | [9] 0.031 | [10] 0.251 | [11] 0.411 | [12] 0.212
inactive: [1] 0.858 | [2] 1.03 | [3] 1.04 | [5] 1.02 | [8] 0.989

O=P(OC(CCl)CCl)(OC(CCl)CCl)OC(CCl)CCl
active: [9] 0.5
inactive: [1] 0.89 | [2] 1.01 | [3] 1 | [4] 1.07 | [5] 1.11 | [6] 0.905 | [7] 1.03 | [8] 0.613 | [10] 0.911 | [11] 0.949 | [12] 0.969

CCN(CC)C(=S)[S-].O.O.O.[Na+]
inactive: [1] 0.964 | [2] 0.972 | [3] 0.976 | [4] 0.983 | [5] 1.09 | [6] 1.01 | [7] 0.978 | [8] 1 | [9] 0.982 | [10] 0.873 | [11] 0.894 | [12] 1.03

Oc1cccc2cccnc12
inactive: [1] 0.928 | [2] 0.987 | [3] 0.982 | [4] 0.904 | [5] 1.04 | [6] 1.08 | [7] 0.942 | [8] 1.02 | [9] 1 | [10] 0.993 | [11] 1 | [12] 0.995

CC(Oc1ccc(Cl)cc1Cl)C(=O)O (stereo not given)
inactive: [1] 1.02 | [2] 0.978 | [3] 0.966 | [4] 1.04 | [5] 0.97 | [6] 0.927 | [7] 0.989 | [8] 0.965 | [9] 0.857 | [10] 0.973 | [11] 0.978 | [12] 0.981

COCC(=O)N(c1c(C)cccc1C)N1CCOC1=O
inactive: [1] 0.939 | [2] 0.975 | [3] 1.02 | [4] 0.964 | [5] 0.882 | [6] 0.914 | [7] 0.953 | [8] 0.984 | [9] 1.03 | [10] 1.01 | [11] 0.994 | [12] 1

CC1=C(C(=O)Nc2ccccc2)S(=O)(=O)CCO1
inactive: [1] 0.986 | [2] 1.02 | [3] 0.994 | [4] 0.985 | [5] 0.959 | [6] 0.998 | [7] 0.981 | [8] 0.962 | [9] 0.975 | [10] 1 | [11] 0.989 | [12] 0.979

COC(=O)C(C)N(C(=O)c1ccco1)c1c(C)cccc1C (stereo not given)
inactive: [1] 0.96 | [2] 0.971 | [3] 0.981 | [4] 1.06 | [5] 1.04 | [6] 0.86 | [7] 1.06 | [8] 0.938 | [9] 1 | [10] 0.918 | [11] 0.97 | [12] 0.942

CCOP(=O)(Sc1ccccc1)Sc1ccccc1
inactive: [1] 1.02 | [2] 0.995 | [3] 0.982 | [4] 1.13 | [5] 1.08 | [6] 0.957 | [7] 0.953 | [8] 0.965 | [10] 0.934 | [11] 0.946 | [12] 0.948
active: [9] 0.649

CCCCCCCCCCCCC1=C(OC(C)=O)C(=O)c2ccccc2C1=O
inactive: [1] 0.863 | [2] 1 | [3] 0.975 | [4] 0.889 | [5] 1.02 | [7] 0.894 | [8] 0.959 | [9] 0.933 | [10] 0.878 | [11] 0.772 | [12] 0.957
active: [6] 0.504

CC(Oc1ccc(Oc2nc3ccc(Cl)cc3o2)cc1)C(=O)O (racemic)
inactive: [1] 1.05 | [2] 1.02 | [3] 0.997 | [4] 1.03 | [5] 1.12 | [6] 1.04 | [7] 1.07 | [8] 0.923 | [9] 1.04 | [10] 0.97 | [11] 1.12 | [12] 0.999

CCOP(=S)(Oc1ccc([N+](=O)[O-])cc1)c1ccccc1 (stereo not given)
inactive: [1] 0.949 | [2] 1.04 | [3] 1.05 | [4] 1.02 | [5] 1.09 | [6] 1.04 | [7] 1.07 | [8] 1.09 | [9] 0.947 | [10] 0.99 | [11] 1.04 | [12] 1.04

CCOP(=O)(OCC)O/C(=C/Br)c1ccc(Cl)cc1Cl
inactive: [1] 1.01 | [2] 0.976 | [3] 0.973 | [4] 1.04 | [5] 0.996 | [6] 0.976 | [7] 0.996 | [8] 1.02 | [10] 0.898 | [11] 0.995 | [12] 0.975
active: [9] 0.547

Cc1ccccc1[N+](=O)[O-]
inactive: [1] 1 | [2] 0.997 | [3] 0.992 | [4] 1 | [5] 1.03 | [6] 1.02 | [7] 0.999 | [8] 0.994 | [9] 1.06 | [10] 0.995 | [11] 0.969 | [12] 1.01

O=S(=O)(c1ccccc1)c1ccccc1
inactive: [1] 0.977 | [2] 0.988 | [3] 0.97 | [4] 1.03 | [5] 1 | [6] 0.914 | [7] 1.03 | [8] 0.999 | [9] 1.02 | [10] 0.929 | [11] 0.956 | [12] 0.943

C[n+]1ccc(-c2cc[n+](C)cc2)cc1.O.[Cl-].[Cl-]
inactive: [1] 0.98 | [2] 1.03 | [3] 0.991 | [4] 0.963 | [5] 0.937 | [6] 1.05 | [7] 1.01 | [8] 0.873 | [9] 0.997 | [10] 0.954 | [11] 1 | [12] 0.982

CCN(CC)N=O
inactive: [1] 1.01 | [2] 1.01 | [3] 1.04 | [4] 0.996 | [5] 0.998 | [6] 1.04 | [7] 0.981 | [8] 0.979 | [9] 1 | [10] 1.01 | [11] 1 | [12] 0.964

COP(=S)(OC)Oc1ccc([N+](=O)[O-])cc1
inactive: [1] 0.992 | [2] 0.999 | [3] 1 | [4] 1.13 | [5] 1.13 | [6] 0.915 | [7] 0.989 | [8] 0.771 | [9] 0.93 | [10] 0.964 | [11] 0.917 | [12] 0.968

CN(C)C(=O)Nc1cccc(OC(=O)NC(C)(C)C)c1
active: [8] 0.551
inactive: [1] 0.974 | [2] 0.995 | [3] 0.972 | [4] 1.19 | [5] 1.07 | [6] 0.934 | [7] 0.934 | [9] 1.01 | [10] 0.959 | [11] 1.05 | [12] 0.975

O=C(Nc1ccccc1)c1ccccc1I
inactive: [1] 1.05 | [2] 1.04 | [3] 1 | [4] 0.97 | [5] 1.04 | [6] 1.09 | [7] 0.96 | [8] 0.989 | [9] 0.991 | [10] 1.01 | [11] 1 | [12] 1.03

N#Cc1cc(Br)c(O)c(Br)c1
active: [3] 0.773
inactive: [1] 0.996 | [2] 0.907 | [4] 1.28 | [5] 0.864 | [6] 0.903 | [7] 0.988 | [8] 1.1 | [9] 0.915 | [10] 0.94 | [11] 0.953 | [12] 0.959

COP(=S)(OC)Oc1c(Cl)cc(C)cc1Cl
inactive: [1] 0.99 | [2] 0.983 | [3] 0.99 | [4] 1 | [5] 0.971 | [6] 0.925 | [7] 1.06 | [8] 0.97 | [9] 0.96 | [10] 0.998 | [11] 0.912 | [12] 0.972

CSc1nnc(C(C)(C)C)c(=O)n1N
inactive: [1] 1.07 | [2] 1.04 | [3] 1.01 | [4] 0.997 | [5] 1.03 | [6] 1.06 | [7] 1.03 | [8] 1.05 | [9] 1.02 | [10] 1.01 | [11] 1.06 | [12] 1.01

CNC(=O)N(C)c1nnc(C(C)(C)C)s1
inactive: [1] 0.995 | [2] 0.99 | [3] 0.945 | [4] 0.931 | [5] 0.969 | [6] 1.16 | [7] 0.941 | [8] 0.963 | [9] 0.973 | [10] 1 | [11] 1.03 | [12] 0.959

CCOC(=O)OC1=C(c2cc(C)ccc2C)C(=O)NC12CCC(OC)CC2 (stereo not given)
inactive: [1] 0.998 | [2] 1.01 | [3] 0.983 | [4] 1.01 | [5] 0.965 | [6] 0.993 | [7] 0.992 | [8] 0.969 | [9] 0.981 | [10] 1.03 | [11] 0.995 | [12] 0.987
